Compound activity as filed in PubChem BioAssay.
RAD52 inh – RAD52 DNA annealing inhibitors, primary screen, biochemical, FRET, single point, set 2; DNA repair protein RAD52 homolog (Homo sapiens), P43351; recombinant RAD52 DNA annealing, FRET fluorescence; inhibition, % at 18.7 µM; 360,000 compounds, 0.46% hits; AID 651710, 2012;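 active = every replicate showing at least 50% inhibition; inconclusive = mean inhibition at least 50% but not in every replicate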
CFTR F508del cor – F508del CFTR correction, initial screen, CFBE line, single point. CFBE cells, YFP halide quenching; stimulated with forskolin plus potentiator P3; % fluorescence drop versus neutral controls. activity (quench increase), % at 7.58 µM. 350,000 compounds, 0.36% hits;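 active = mean added fluorescence quench of at least 8% versus neutral control, with both replicates also reaching 8%; inconclusive = only one of the mean or replicate conditions met; inactive = mean below 8% and not both replicates reaching 8%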;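 also: cells transiently co-express mutant CFTR-F508del with the halide-sensitive YFP; corrector assay measuring rescue of mutant channel to the surface after 24 h compound exposure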
N-glyco inh – increase of ERlucT glycosylation luciferase signal, primary screen, N-linked glycosylation inhibitor project, D54 ERlucT cells, luminescence, set 2; D54 ERlucT glycosylation luciferase reporter, 24 h; percent of 100 nM tunicamycin response; AID 588692, 2011; reporter increase, % at 12.5 µM; 360,000 compounds, 0.23% hits;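 active = mean luciferase reporter signal, scaled so untreated is 0 and the glycosylation-blocking control 100, at or above a set limit in every replicate; inconclusive = mean reaches the limit but not every replicate does; inactive = mean below the limit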;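 also: luciferase carries N-glycosylation sites so blocking glycosylation raises the light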
PvdQ acylase – P. aeruginosa PvdQ acylase inhibitors, primary screen, biochemical, fluorescence, plate reader and imaging, single point | purified PvdQ acylase | inhibition, % at 10 µM | 340,000 compounds, 0.063% hits; in the data active = inhibition above about 30%, passing the limit was not always enough; inconclusive = no clear call, values can overlap the other calls
RAD54 branch – inhibitors of human RAD54 branch migration, primary screen, biochemical, fluorescence, single point | 360,000 compounds, 0.14% hits | inhibition, % at 10.4 µM | RAD54 Holliday junction branch migration, FAM/BHQ fluorescence | DNA repair and recombination protein RAD54-like (Homo sapiens), Q92698;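 active = mean normalized replicate activity at least 40 and at least half of replicates scoring 40 or more; inconclusive = only one of the two criteria met; inactive = mean below 40 and under half of replicates reaching 40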;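 also: inhibitors cause a drop in the FAM fluorescence signal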
Target sequence (Q92698 whole entry, looked up): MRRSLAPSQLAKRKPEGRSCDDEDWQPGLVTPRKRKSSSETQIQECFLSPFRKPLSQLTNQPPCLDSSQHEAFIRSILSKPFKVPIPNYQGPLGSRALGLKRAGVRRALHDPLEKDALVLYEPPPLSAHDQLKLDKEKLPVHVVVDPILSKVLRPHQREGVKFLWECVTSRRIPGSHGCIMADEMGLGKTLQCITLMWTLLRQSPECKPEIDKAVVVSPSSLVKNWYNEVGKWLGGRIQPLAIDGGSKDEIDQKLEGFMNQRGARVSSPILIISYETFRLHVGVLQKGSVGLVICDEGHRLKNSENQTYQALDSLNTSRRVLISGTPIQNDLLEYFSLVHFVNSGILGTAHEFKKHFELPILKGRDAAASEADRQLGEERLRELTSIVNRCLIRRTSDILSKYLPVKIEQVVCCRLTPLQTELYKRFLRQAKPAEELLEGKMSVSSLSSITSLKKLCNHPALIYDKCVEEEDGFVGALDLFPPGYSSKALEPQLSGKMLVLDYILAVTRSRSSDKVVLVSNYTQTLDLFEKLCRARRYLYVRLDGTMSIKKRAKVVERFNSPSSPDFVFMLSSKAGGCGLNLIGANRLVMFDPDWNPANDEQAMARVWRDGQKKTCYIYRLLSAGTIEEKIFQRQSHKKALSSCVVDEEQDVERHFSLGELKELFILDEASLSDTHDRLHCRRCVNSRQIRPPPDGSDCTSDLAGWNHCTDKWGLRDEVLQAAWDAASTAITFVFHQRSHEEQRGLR
dFosB activator – activators of delta FosB homodimer, primary screen, biochemical, fluorescence polarization, TAMRA-CDK5 oligo, single point; Protein FosB (Mus musculus), P13346; purified delta FosB; percent of positive-control signal above neutral wells; activation, % at 25 µM; 340,000 compounds, 0.99% hits; AID 493131, 2011;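 active = mean activation above about 17%, with every replicate also reaching it, limit read from the data, passing the limit was not always enough; inconclusive = only one of the two conditions met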
DNA binder FP – DNA-binding compounds via dye displacement, dose response, artefact control for RAD52 inhibitor project, biochemical, fluorescence polarization, cherry-pick; shares compounds with RAD52 inh; Salmon sperm DNA/acridine orange FP displacement; AC50, µM; 1,000 compounds, 8% hits; AID 652128, 2013;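 active = fitted half-maximal concentration for signal loss at or below twice the highest dose tested, in every separate run, actives reach about 64 µM in these data; inconclusive = runs disagree, or flat partial signal loss, or poor fit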
Of the large screens only hits and unclear results are named; the others gave an inactive call (follow-up assays come after a bar, where shown). The list is not random: actives were taken first. Their share in the collection is about 1.5%.

O=C(NCCN1CCCC1)[C@@H]1[C@@H](CO)[C@@H]2Cn3c(cccc3=O)[C@H]1N2C(=O)NC1CCCC1	none (no result: N-glyco inh, PvdQ acylase, RAD54 branch, dFosB activator)
CC(C)CCC(CCN1CCCC1)c1ccc2c(c1)OCO2 (stereo unspecified)	none
Cn1c(=O)cc(OCCCC(=O)NCc2ccccn2)c2ccccc21	none (no result: CFTR F508del cor)
CC1(C)N=C(N)N=C(N)N1c1ccc(CCCCc2ccccc2)cc1	RAD52 inh 85.2 (no result: PvdQ acylase, dFosB activator) | DNA binder FP inactive
CC1CCCCN1CC(=O)Nc1ccc(N2CCCCCC2)cc1 (stereo unspecified)	RAD52 inh 92.5 (no result: RAD54 branch) | DNA binder FP inactive
CN(Cc1ccccc1)c1cc2c(c3c1ccn3C)C1CCC2C1 (stereo unspecified)	RAD52 inh 58.2 (no result: PvdQ acylase, dFosB activator) | DNA binder FP inactive
O=C(Nn1c(C2CCCCC2)nc2ccccc2c1=O)c1cc(Cl)ccc1[N+](=O)[O-]	none (no result: RAD54 branch)
C#CCOCCOCCOCCNc1nc(N2CCN(C(=O)[C@H](CCCN=C(N)N)n3cc(C(N)[C@@H](C)CC)nn3)CC2)nc(N2CCN(C(=O)[C@H](CCCCN)n3cc([C@@H](N)CC(N)=O)nn3)CC2)n1 (stereo partly specified)	RAD52 inh 65.9 | DNA binder FP inactive
COc1ccc2c3c(n(C)c2c1)[C@@H](CO)N(Cc1ccncc1)CC31CCN(C(=O)C2CCCCC2)CC1	none (no result: N-glyco inh, PvdQ acylase, RAD54 branch, dFosB activator)
c1ccc2c(c1)C1=NCCN1c1ccccc1-2	RAD52 inh 81.7, CFTR F508del cor 11.3, N-glyco inh 78.2 (no result: PvdQ acylase, RAD54 branch, dFosB activator) | DNA binder FP inconclusive
COc1ccc(C(=O)Nc2cccc(-c3nnc(-c4ccco4)o3)c2)cc1	none (no result: RAD52 inh, CFTR F508del cor)
COc1ccc(S(=O)(=O)N(C)C[C@@H]2Oc3c(NC(=O)Nc4ccc5c(c4)OCO5)cccc3C(=O)N([C@H](C)CO)C[C@H]2C)cc1	none (no result: N-glyco inh, PvdQ acylase, dFosB activator)
O=C(NC1CCC1)[C@@H]1[C@@H](CO)[C@@H]2Cn3c(ccc(-c4ccccc4)c3=O)[C@@H]2N1CCc1ccccc1	none (no result: N-glyco inh, PvdQ acylase, dFosB activator)
C#CCOCCOCCOCCNc1nc(N2CCN(C(=O)[C@H](CO)n3cc([C@@H](N)C(C)C)nn3)CC2)nc(N2CCN(C(=O)[C@H](CCCCN)n3cc([C@@H](N)[C@H](C)CC)nn3)CC2)n1	RAD52 inh 60.9 | DNA binder FP inactive
CCC(=O)N(C)C[C@@H]1Oc2cc(C#CC3CCCCC3)ccc2S(=O)(=O)N([C@@H](C)CO)C[C@@H]1C	none (no result: N-glyco inh, PvdQ acylase, dFosB activator)
CCN(C)c1cc2c(c3c1ccn3C)C1CCC2C1 (stereo unspecified)	RAD52 inh 69.8 (no result: PvdQ acylase, dFosB activator) | DNA binder FP inactive
COc1ccc(C2c3ccc4ccccc4c3Oc3ncn(CCCN(C)C)c(=N)c32)cc1 (stereo unspecified)	RAD52 inh 79.6 | DNA binder FP inactive
COCC(=O)Nc1ccc2c(c1)OC[C@H](C)N(Cc1cccnc1)C[C@@H](C)[C@H](OC)CN(C)C2=O	none (no result: N-glyco inh, PvdQ acylase, dFosB activator)
CN(CCc1ccccc1)c1cc2c(c3c1ccn3C)C1CCC2C1 (stereo unspecified)	RAD52 inh 63.9 (no result: PvdQ acylase, dFosB activator) | DNA binder FP inactive
O=C(c1[nH]ncc1-c1ccccc1)C1CO1 (stereo unspecified)	none (no result: RAD54 branch)
CC[C@H](C)Cc1cn([C@@H](CCCCN)C(=O)NCCCCCCCCCCC(=O)N2CCNCC2)nn1	RAD52 inh 76.9 | DNA binder FP inactive
CCCCc1oc2ccccc2c1C(=O)c1cc(I)c(OCCN(CC)CC)c(I)c1	RAD52 inh 50.3 (no result: CFTR F508del cor) | DNA binder FP inactive
O=C(Nc1ccccc1)c1c(F)c(F)c(F)c(F)c1F	none
C#CCOCCOCCOCCNc1nc(N2CCN(C(=O)Cn3cc(CCCN=C(N)N)nn3)CC2)nc(N2CCN(C(=O)[C@H](CCCCN)n3cc(CCCC)nn3)CC2)n1	RAD52 inh 51.1 | DNA binder FP inactive
COc1cc(C(=O)N/N=C(\C)c2ccccn2)cc(OC)c1OC	N-glyco inh inconclusive
COc1ccccc1C1c2ccc3ccccc3c2Oc2ncn(CCN(C)C)c(=N)c21 (stereo unspecified)	RAD52 inh 60.1 | DNA binder FP inactive
COc1cccc(NC(=O)CSc2nc3c(sc4ccccc43)c(=O)n2CCN(C)C)c1	RAD52 inh 73.9 (no result: RAD54 branch) | DNA binder FP inactive
CCN(CC)CCn1c2ccccc2c2nc3ccccc3nc21	RAD52 inh 88.5, CFTR F508del cor 24.2, N-glyco inh 129.0, RAD54 branch 105.7 | DNA binder FP inactive
C#CCOCCOCCOCCNc1nc(N2CCN(C(=O)[C@H](CCCCN)n3cc([C@@H](N)C(C)CC)nn3)CC2)nc(N2CCN(C(=O)[C@H](Cc3ccc(O)cc3)n3cc([C@@H](N)CC(C)C)nn3)CC2)n1 (stereo partly specified)	RAD52 inh 92.0 | DNA binder FP inactive
C#CCOCCOCCOCCNc1nc(N2CCN(C(=O)[C@H](CCCCN)n3cc(CN)nn3)CC2)nc(N2CCN(C(=O)[C@H](CCC(=O)O)n3cc([C@@H](N)CCCCN)nn3)CC2)n1	RAD52 inh 61.3 | DNA binder FP inactive
CCN(CC)CCn1c2ccccc2c2n[nH]c(=S)nc21	RAD52 inh 72.6 | DNA binder FP inactive
CCCNC(=O)N1C[C@@H](C)[C@H](OC)CN(C)C(=O)c2ccc(NS(C)(=O)=O)cc2OC[C@H]1C	none (no result: N-glyco inh, PvdQ acylase, dFosB activator)
C#CCOCCOCCOCCNc1nc(N2CCN(C(=O)CCCCCCCCCCNC(=O)[C@H](CCCCN)n3cc(CCO)nn3)CC2)nc(N2CCN(C(=O)CCCCCCCCCCNC(=O)[C@H](CCCCN)n3cc(CCCC(=O)O)nn3)CC2)n1	RAD52 inh 52.5 | DNA binder FP inactive
C[C@@H]1CN([C@@H](C)CO)C(=O)c2cc(/C=C/c3ccccc3)cnc2O[C@@H]1CN(C)Cc1cncnc1	none (no result: N-glyco inh, PvdQ acylase, RAD54 branch, dFosB activator)
